# USP2a inh: qHTS Assay for Inhibitors of Ubiquitin-specific Protease USP2a Using CHOP2 as the Reporter; Potency, µM (series often up to 38.3 µM), for the others: top-dose activity change, negative = inhibition, hits mostly inhibitors; USP2 core, Ub-CHOP2 coupled fluorogenic reporter, 485/531; actives 0.01% (n = 330,000); Ubiquitin carboxyl-terminal hydrolase 2 (Homo sapiens), O75604;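 note: potency is the fitted concentration of half-maximal effect; plate controls were DMSO wells for no effect and full inhibition by NEM control for full effect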
#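 Deubiquitinase activity read as fluorescence (485/531 nm) after Ub-CHOP2 cleavage activates the enterokinase reporter on its substrate; USP2 core 10nM, Ub-CHOP2 and substrate 25nM each, 30min compound preincubation then 60min RT; data normalized to NEM, curves fitted.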
# Eya2 inh: qHTS Assay for Inhibitors of the Phosphatase Activity of Eya2; Protein phosphatase EYA2 (Homo sapiens), O00167; recombinant Eya2, OMFP fluorescence dephosphorylation (OMFP is methylfluorescein phosphate); Potency, µM (top dose mostly 76.9 µM), without a hit: at the top dose activity, negative = inhibition, usual class: inhibitors; actives 0.006% (n = 330,000); note: potency is the fitted concentration of half-maximal effect; % is set by controls: 0 for no effect and ±100 for the full control effect
#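 Eya2 (0.2 uM) preincubated 10 min at ambient with compound, then OMFP substrate added at 50 uM; 10 min reaction in 50 mM HEPES pH 7.5, 50 mM NaCl, 5 uM MgCl2, 0.05% BSA, 1 mM DTT. Fluorescence read at Ex 485/Em 525 nm.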
# TrxR1 substrate: qHTS Assay for Substrates of Mammalian Selenoprotein Thioredoxin Reductase 1 (TrxR1): qHTS. actives 0.01% (n = 390,000). Thioredoxin reductase 1, cytoplasmic (Rattus norvegicus), O89049. Potency, µM (titrated, usually from 114 µM), for the others: top-dose activity change, negative = substrate turnover. purified TrxR1 substrate turnover, NADPH consumption readout; note: potency is the fitted concentration of half-maximal effect; % is set by controls: 0 for no effect and ±100 for the full control effect; nearly all actives have a fitted effect of over 50% in size
#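 Rat TrxR1, dispensed at 90 nM, was prereduced with 400 uM NADPH (final) for 5 min at ~22 deg C, then incubated with compound 15 min before 400 uM selenite. A first-read NADPH fluorescence drop versus no-compound background flagged substrates.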
# TrxR1 inh-1: qHTS Assay for Inhibitors of Mammalian Selenoprotein Thioredoxin Reductase 1 (TrxR1): qHTS; AID 588453, 2011; Potency, µM (highest dose often 114 µM), inactives show at the top dose activity change, negative = inhibition, most hits filed as inhibitors; actives 1% (n = 390,000); Thioredoxin reductase 1, cytoplasmic (Rattus norvegicus), O89049; recombinant rTrxR1, NADPH fluorescence consumption, selenite substrate; note: potency is the fitted concentration of half-maximal effect; % is set by controls: 0 for no effect and ±100 for the full control effect; nearly all actives have a fitted effect of over 65% in size
#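 Rat TrxR1 (90 nM in the dispensed reagent) was pre-reduced with 400 uM NADPH for 5 min at room temperature, then incubated with compound for 15 min. After 400 uM selenite was added, NADPH fluorescence (Ex 340/Em 450 nm) was followed for 8 min.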
# GALK inhibitor: qHTS Assay for Inhibitors of Human Galactokinase (GALK); Purified GALK, Kinase-Glo residual ATP luminescence; Potency, µM (titrated, usually from 57.5 µM), for the others: at the top dose activity change, negative = inhibition, usual class: inhibitors; actives 0.007% (n = 270,000); note: potency is the fitted concentration of half-maximal effect; % is set by controls: 0 for no effect and ±100 for the full control effect
# Target sequence (P51570 whole entry, looked up): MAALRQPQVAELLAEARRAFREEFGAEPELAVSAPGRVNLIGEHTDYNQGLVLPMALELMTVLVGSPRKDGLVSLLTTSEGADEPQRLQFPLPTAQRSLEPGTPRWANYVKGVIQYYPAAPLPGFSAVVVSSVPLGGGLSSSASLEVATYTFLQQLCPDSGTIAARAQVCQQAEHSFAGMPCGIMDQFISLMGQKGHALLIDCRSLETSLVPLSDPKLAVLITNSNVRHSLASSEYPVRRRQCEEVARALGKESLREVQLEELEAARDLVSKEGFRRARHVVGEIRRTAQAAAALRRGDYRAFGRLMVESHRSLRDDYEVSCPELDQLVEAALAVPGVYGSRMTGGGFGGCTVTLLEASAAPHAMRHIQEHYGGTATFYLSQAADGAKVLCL
#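 The enzyme phosphorylates galactose (100 uM) using ATP (35 uM); inhibition is detected as higher residual ATP, quantified by bioluminescence after 1 h reaction at room temperature, pH 8.0.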
# RGS4 inh: Inhibitors of Regulator of G Protein Signaling (RGS) 4: qHTS; Regulator of G-protein signaling 4 (Homo sapiens), P49798; Transcreener GDP fluorescence polarization, RGS4-accelerated GTP hydrolysis; Potency, µM (doses to about 114 µM), for the others: at the top dose activity change, negative = inhibition, actives largely listed as inhibitors; actives 0.039% (n = 390,000); AID 504845, 2011; note: potency is the fitted concentration of half-maximal effect; % is set by controls: 0 for no effect and ±100 for the full control effect; nearly all actives have a fitted effect of over 75% in size
# Target sequence (P49798 whole entry, looked up): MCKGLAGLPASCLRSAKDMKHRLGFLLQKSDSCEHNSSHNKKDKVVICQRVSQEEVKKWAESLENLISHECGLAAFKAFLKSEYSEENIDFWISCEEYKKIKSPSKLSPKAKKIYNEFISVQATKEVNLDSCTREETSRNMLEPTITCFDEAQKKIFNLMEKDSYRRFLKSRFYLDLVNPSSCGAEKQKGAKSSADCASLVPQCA
#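 MLSMR compounds (23 nl, pin-transferred) preincubated 10 min at room temperature with a 500nM (2x) first reagent, then RGS4 at 900nM (2x) plus Transcreener GDP mix added; fluorescence polarization (620/688 nm) read before and after 90 min at 30 °C.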
# GR counterassay: qHTS Assay for Inhibitors of Mammalian Selenoprotein Thioredoxin Reductase 1 (TrxR1): Counterassay in Glutathione Reductase (GR); shares compounds with TrxR1 inh-1; purified GR, DTNB reduction absorbance 405 nm kinetic; activity change, negative = inhibition, % at 57.1 µM; 55 tested, under 10 active; AID 652020, 2013
# TrxR1 inh-2: qHTS Assay for Inhibitors of Mammalian Selenoprotein Thioredoxin Reductase 1 (TrxR1): Hit Validation in Primary Screen | shares compounds with TrxR1 inh-1 | recombinant TrxR1, NADPH fluorescence consumption, selenite substrate | Potency, µM, hits mostly inhibitors | actives 50% (n = 55)
# TrxR1 insulin MOA: qHTS Assay for Inhibitors of Mammalian Selenoprotein Thioredoxin Reductase 1 (TrxR1): Insulin MOA Assay; shares compounds with TrxR1 inh-1; TrxR1 Trx-coupled insulin reduction, NADPH absorbance 340 nm; Potency, µM; actives 20% (n = 55); AID 652037, 2013;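 active = compounds with a measured potency under 100 micromolar; inconclusive = filed, but no rule given; inactive = potency at or above that, or unmeasurable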
# TrxR1 inh-3: qHTS Assay for Inhibitors of Mammalian Selenoprotein Thioredoxin Reductase 1 (TrxR1): DTNB Assay | shares compounds with TrxR1 inh-1 | purified TrxR1, DTNB reduction, A412 | Potency, µM | actives 90% (n = 55) | AID 652256, 2013;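 active = a half-inhibiting concentration could be measured and was below 100 µM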
# Starred values were filed as active, the others as inactive; i = inactive; ? = inconclusive; · = no result shown; [ ] = dose if it differs, or a comment. In the library only some 1% were active in any assay of this set; here they are far more common. Unless noted, calls come from the whole dose curve; as a rule, active = well fitted curve in the direction sought with a large enough effect; inconclusive = small, poorly fitted or top-dose-only effect, or another doubt; inactive = no such curve, though single readings can be large; an effect the other way counts as inactive or inconclusive.
SMILES,USP2a inh,Eya2 inh,TrxR1 substrate,TrxR1 inh-1,GALK inhibitor,RGS4 inh,others
Cn1c(O)c(C(c2ccncc2)c2c(O)n(C)c(=S)n(C)c2=O)c(=O)n(C)c1=S,4.1%,2.2%,-9.4%,7.94µM*,-3.3%,?,
Clc1cncc(N2CCNCC2)n1,·,·,·,·,·,4.23µM*,
CCOC(=O)c1c(-n2c(C)cc(C=C3C(=O)NC(=S)NC3=O)c2C)sc2c1CCCC2,0.1%,3.5%,-13.2%,22.4µM*,-8.3%,-107.2%,
O=C(CCl)NN=C(c1ccccc1)c1ccccc1,1.5%,-4.3%,6.8%[57.1 µM],14.1µM*,15.2%,-3.6%,
CN1C(=O)C(=Cc2cccnc2)C(=O)N(C)C1=O,0.6%,15.1%,6.9%,22.4µM*,5.6%,-48.7%,
CN1C(=O)C(=Cc2ccc(N3CCCCCC3)cc2)C(=O)N(C)C1=O,1.0%,-2.8%,-16.9%[57.1 µM],-42.8%,5.5%,-51.5%,
Cc1o[nH]c(=O)c1CC(N)C(=O)O (stereo unspecified),·,-0.4%,-4.3%[57.1 µM],-14.5%[57.1 µM],·,8.6%[56.9 µM],
CCOc1ccc(N2C(=O)NC(=O)/C(=C\c3cc(OC)c(OC)cc3[N+](=O)[O-])C2=O)cc1,-2.3%,8.9%,8.7%[57.1 µM],11.2µM*,0.8%,?,
CN1C(=O)C(=Cc2ccccc2OS(=O)(=O)c2ccccc2)C(=O)N(C)C1=O,-0.2%,-3.5%,-1.7%,28.2µM*,1.3%,?,
COc1ccc(N2C(=O)NC(=O)/C(=C/c3ccc([N+](=O)[O-])s3)C2=O)cc1,-2.0%,-3.2%,-13.6%,39.8µM*,7.7%,?,
O=C(NCc1ccccc1)c1cccc(Nc2nc3ccccc3n3nnnc23)c1,·,·,125.8%,134.3%,·,8.2%,
C=CCN1C(=O)NC(=O)/C(=C/c2cc3c4c(c2)CCCN4CCC3)C1=O,4.3%,-0.6%,-6.8%,44.7µM*,1.1%,?,
O=C(CN1CCCC2CCCCC21)c1ccc(I)cc1 (stereo unspecified),·,·,0.5%,-31.3%,·,·,
N#CC(C#N)=Cc1cccnc1,0.6%,-3.5%,15.5%[57.1 µM],14.1µM*,3.3%,-31.4%,
COc1ccc(CCNC(=O)c2cnc3sc(N4CCCCCC4)nn3c2=O)cc1,·,·,88.2%,-3.6%,·,0.4%,
CN1C[C@@H](C(=O)N[C@@]2(C)O[C@]3(O)C4CCCN4C(=O)[C@@H](Cc4ccccc4)N3C2=O)C=C2c3cccc4[nH]cc(c34)C[C@@H]21 (stereo partly specified),·,·,·,·,·,85.4%[56.9 µM],
C/C(=N\Nc1cccc2ccccc12)c1c(O)n(Cc2ccccc2)c(=O)[nH]c1=O,-1.3%,-3.0%,2.8%,44.7µM*,0.3%,?,
CN1CCCCC1c1cccnc1 (stereo unspecified),·,·,·,·,·,37.7µM*,
CC1=C[C@@H]2c3cccc4[nH]cc(c34)C[C@H]2N(C)C1,26.5%,16.8%,27.4%,2.51µM*,0.1%,-11.9%,GR counterassay=-4.4;TrxR1 inh-2=?;TrxR1 insulin MOA=49µM*;TrxR1 inh-3=2.16µM*
Cn1c(O)c(C(c2ccccn2)c2c(O)n(C)c(=S)n(C)c2=O)c(=O)n(C)c1=S,-2.2%,-8.1%,-12.5%,-28.3%,·,-16.4%,
COc1ccc(CC2NCC(O)C2OC(C)=O)cc1 (stereo unspecified),·,·,10.1%[57.1 µM],25.1µM*,·,-16.1%,
NCCCNCCSP(=O)(O)O,·,-3.2%,4.4%[57.1 µM],6.6%[57.1 µM],·,-12.1%[56.9 µM],
